Values joined by “and” are separate entries in the source; they are usually repeats but may differ in a detail not shown here. Identical values can stand only once. Inconclusive results are not listed. Where a call stands in place of a potency, no number is given. Where a structure was tested more than once in an assay, its records may differ in their call. Active and inactive are the calls of the source. Calls come from the whole dose curve; as a rule, active = well fitted curve in the direction sought with a large enough effect in the repeat runs; inconclusive = weak or mixed curves; inactive = no such curve, though single readings can be large; an effect the other way counts as inactive or inconclusive.
Tests used:
[1] = qHTS RealTime-Glo MT Cell Viability Assay in HepG2 cells - 16 hour (AID 1224885); note: nearly all actives have a fitted effect of over 50% in size; note: potency is the fitted concentration of half-maximal effect
Summary of the method: (§1)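 HepG2 cells (600/well) were dispensed with RealTime-Glo reagents, incubated 5 h at 37 °C, then treated with compounds in DMSO for up to 40 h. Nonlytic NanoLuc luminescence reflecting viable cells was read at each stated time point.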

[2] = qHTS RealTime-Glo MT Cell Viability Assay in HEK293 cells - 24 hour (AID 1224886); note: nearly all actives have a fitted effect of over 50% in size; note: potency is the fitted concentration of half-maximal effect
Summary of the method: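 HEK293 cells seeded with NanoLuc/prosubstrate reagent, rested 5 h at 37 C, then dosed and kept at 37 C up to 40 h. Nonlytic real-time luminescence from viable cells read at 0, 8, 16, 24, 32 and 40 h.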

[3] = qHTS RealTime-Glo MT Cell Viability Assay in HEK293 cells - 8 hour (AID 1224887); note: nearly all actives have a fitted effect of over 50% in size; note: potency is the fitted concentration of half-maximal effect
Summary of the method: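 Cells were seeded together with NanoLuc luciferase and a prosubstrate that viable cells reduce to a luciferase substrate. After a 5 h incubation at 37 C/5% CO2, compounds were added and luminescence was measured repeatedly during 40 h of treatment.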

[4] = A CellTox Green Cytotoxicity Assay to monitor cytotoxicity in HEK293 cells - 16 hour (AID 1224888); note: nearly all actives have a fitted effect of over 35% in size
Summary of the method: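 Nonlytic real-time cytotoxicity: HEK293 + CellTox Green reagent plated, 5 h preincubation, pintool compound addition (23 nL in DMSO), 37 C for 40 h, fluorescence measured at successive time points.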

[5] = qHTS RealTime-Glo MT Cell Viability Assay in HepG2 cells - 0 hour (AID 1224889); note: nearly all actives have a fitted effect of over 50% in size
Summary of the method: as §1

[6] = A CellTox Green Cytotoxicity Assay to monitor cytotoxicity in HepG2 cells - 8 hour (AID 1224890); note: nearly all actives have a fitted effect of over 45% in size; note: potency is the fitted concentration of half-maximal effect
Summary of the method: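 Read-out is fluorescence of a cyanine dye excluded from live cells that stains DNA of dead HepG2 cells, with signal proportional to cytotoxicity. Plates were read at 0, 8, 16, 24, 32 and 40 h after compound addition.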

[7] = qHTS assay to identify small molecule antagonists of the estrogen receptor alpha (ER-alpha) signaling pathway using the BG1 cell line in the presence of 0.1 nM 17-beta-estradiol - cell viability counter screen (AID 1259241); note: nearly all actives have a fitted effect of over 40% in size
Summary of the method: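 VM7Luc4E2 cells (endogenous ER-alpha, 4×ERE-luciferase), hormone-starved 5 days in charcoal-stripped FBS, were treated with compounds plus 0.1 nM 17beta-estradiol for 22 hr at 37C; viability read in same wells as CellTiter-Fluor live-cell protease fluorescence.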

[8] = target: Estrogen receptor (Homo sapiens) (UniProt P03372); experiment: qHTS assay to identify small molecule antagonists of the estrogen receptor alpha (ER-alpha) signaling pathway using the BG1 cell line in the presence of 0.1 nM 17-beta-estradiol (AID 1259244); note: nearly all actives have a fitted effect of over 50% in size; note: potency is the fitted concentration of half-maximal effect
Summary of the method: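 Cells: VM7Luc4E2, endogenous ER-alpha, 4x ERE-luc stable. Pre-culture 5 d, phenol red-free, charcoal-stripped FBS. Plated 24 h, compound + E2 0.1 nM final, 22 h 37C/5% CO2. Readout ONE-Glo luminescence.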

[9] = qHTS assay to identify small molecule antagonists of the androgen receptor (AR) signaling pathway using the MDA cell line in the presence of 0.5 nM R1881 - cell viability counter screen (AID 1259242); note: nearly all actives have a fitted effect of over 45% in size
Summary of the method: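 Counter screen for cytotoxicity run in the same wells as the AR antagonist reporter screen: MDA-kb2 cells were treated 16 hr with test compounds and 0.5 nM R1881, then live-cell protease activity was measured by fluorescence.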

[10] = target: Androgen receptor (Homo sapiens) (UniProt P10275); experiment: qHTS assay to identify small molecule antagonists of the androgen receptor (AR) signaling pathway using the MDA cell line in the presence of 0.5 nM R1881 (AID 1259243); note: nearly all actives have a fitted effect of over 50% in size
Summary of the method: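 Luciferase luminescence is the read-out: compounds are tested for suppressing 0.5 nM R1881-driven MMTV reporter activity in MDA-kb2 cells after 16 hr at 37C.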

Estrogen receptor (Homo sapiens), sequence (P03372 whole entry, looked up): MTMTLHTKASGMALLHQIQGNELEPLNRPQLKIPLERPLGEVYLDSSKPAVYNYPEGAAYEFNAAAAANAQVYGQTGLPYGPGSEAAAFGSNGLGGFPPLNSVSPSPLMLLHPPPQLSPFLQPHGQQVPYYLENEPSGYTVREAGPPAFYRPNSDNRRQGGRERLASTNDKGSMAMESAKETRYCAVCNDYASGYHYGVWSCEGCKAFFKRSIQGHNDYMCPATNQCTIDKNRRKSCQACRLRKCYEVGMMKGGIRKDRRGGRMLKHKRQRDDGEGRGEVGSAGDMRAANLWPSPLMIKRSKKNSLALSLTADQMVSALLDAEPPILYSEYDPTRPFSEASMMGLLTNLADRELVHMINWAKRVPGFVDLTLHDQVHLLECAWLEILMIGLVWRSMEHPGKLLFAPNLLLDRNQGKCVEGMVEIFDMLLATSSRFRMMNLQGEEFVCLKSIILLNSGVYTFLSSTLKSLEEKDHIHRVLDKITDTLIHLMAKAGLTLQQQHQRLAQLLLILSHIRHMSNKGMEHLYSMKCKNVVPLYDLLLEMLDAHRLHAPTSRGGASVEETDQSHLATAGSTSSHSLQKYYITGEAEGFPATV
Androgen receptor (Homo sapiens), sequence (P10275 whole entry, looked up): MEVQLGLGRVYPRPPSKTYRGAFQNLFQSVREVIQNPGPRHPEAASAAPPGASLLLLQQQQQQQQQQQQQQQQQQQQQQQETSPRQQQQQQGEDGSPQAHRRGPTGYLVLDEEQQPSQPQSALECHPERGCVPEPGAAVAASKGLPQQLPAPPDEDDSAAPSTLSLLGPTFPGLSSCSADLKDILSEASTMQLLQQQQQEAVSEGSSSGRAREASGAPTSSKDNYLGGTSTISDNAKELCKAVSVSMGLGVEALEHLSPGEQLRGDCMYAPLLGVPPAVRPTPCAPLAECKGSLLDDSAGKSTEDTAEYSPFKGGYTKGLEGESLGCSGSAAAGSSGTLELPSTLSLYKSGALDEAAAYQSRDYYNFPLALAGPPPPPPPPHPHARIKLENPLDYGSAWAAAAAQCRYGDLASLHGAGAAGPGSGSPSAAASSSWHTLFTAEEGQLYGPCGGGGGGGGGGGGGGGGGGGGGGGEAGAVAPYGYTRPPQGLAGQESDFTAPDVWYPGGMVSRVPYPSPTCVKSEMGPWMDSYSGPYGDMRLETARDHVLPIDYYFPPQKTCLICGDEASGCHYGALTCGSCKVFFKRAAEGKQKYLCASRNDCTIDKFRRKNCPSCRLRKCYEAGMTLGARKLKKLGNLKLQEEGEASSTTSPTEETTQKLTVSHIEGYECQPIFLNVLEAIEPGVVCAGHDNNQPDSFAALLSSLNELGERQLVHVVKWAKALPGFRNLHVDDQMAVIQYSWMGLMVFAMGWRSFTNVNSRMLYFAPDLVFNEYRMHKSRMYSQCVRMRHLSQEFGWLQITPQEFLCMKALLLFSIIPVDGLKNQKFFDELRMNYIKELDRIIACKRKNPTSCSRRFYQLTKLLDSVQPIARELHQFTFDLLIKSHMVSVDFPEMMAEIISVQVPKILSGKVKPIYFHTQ

SMILES | Potency [1] | Potency [2] | Potency [3] | Potency [4] | Potency [5] | Potency [6] | Potency [7] | Potency [8] | Potency [9] | Potency [10]
COCC(=O)N(c1c(C)cccc1C)C(C)C(=O)OC (stereo not given) | inactive | inactive | inactive | inactive | inactive | inactive | inactive | inactive | – | –
CCCC[N+]1(C)CCCC1 | inactive | inactive | inactive | inactive | inactive | inactive | inactive | – | inactive | –
O=C(O)C(Cl)(Cl)Cl | inactive | inactive | inactive | inactive | inactive | inactive | inactive | – | inactive | –
CNC | inactive | inactive | inactive | inactive | inactive | inactive | inactive | – | inactive | –
C1CCC(NC2CCCCC2)CC1 | inactive | inactive | inactive | inactive | inactive | inactive | inactive | inactive | – | –
Oc1ccccc1-c1ccccc1 | inactive | inactive | inactive | inactive | inactive | inactive | inactive | inactive | inactive | –
CCCCCCCCCCCCOS(=O)(=O)O | inactive | inactive | inactive | – | inactive | inactive | inactive | – | – | –
CC(Cl)(Cl)C(=O)O | inactive | inactive | inactive | inactive | inactive | inactive | inactive | inactive | inactive | –
CCCCCCCCCCCCCCCCn1cc[n+](C)c1 | inactive and 49.4 µM (active) and 49.1 µM (active) | – | inactive and 55.4 µM (active) and 55.1 µM (active) | – | inactive | inactive and 55.4 µM (active) and 55.1 µM (active) | – | – | – | –
COP(=O)(OC)OC=C(Cl)Cl | inactive | inactive | inactive | inactive | inactive | inactive | inactive | inactive | – | –
Cc1cc(Cl)ccc1OCC(=O)O | inactive | inactive | inactive | inactive | inactive | inactive | inactive | inactive | – | inactive
CCCCCC[n+]1ccccc1 | inactive | inactive | inactive | inactive | inactive | inactive | inactive | – | inactive | –
O=C(O)c1ccccc1O | inactive | inactive | inactive | inactive | inactive | inactive | inactive | – | inactive | –
O=c1[nH]c(=O)n(Cl)c(=O)n1Cl | inactive | inactive | inactive | inactive | inactive | inactive | inactive | – | inactive | –
CCCCCCCCCCCCCC[P+](CCCCCC)(CCCCCC)CCCCCC | 13.9 µM (active) and 19.7 µM (active) and inactive | 5.52 µM (active) and 6.22 µM (active) and 3.46 µM (active) | 12.4 µM (active) and 17.5 µM (active) | – | inactive | 19.6 µM (active) and 22.1 µM (active) and inactive | – | 2.74 µM (active) and 3.09 µM (active) and 3.43 µM (active) | – | –

— PubChem BioAssay (Tox21)
